Experimental data: PubChem BioAssay
Where “and” joins values, the source holds several entries; their conditions need not be identical. Identical values can stand only once. For part of these data: Entries with a potency or affinity are not part of this list. Calls of active or inactive are those of the source. Unless noted, the rule behind the calls is not given here.

What was measured:
[1] = antimalarial activity against Dd2 strain (AID 2302;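 active = growth inhibition above 50% at the single 2 µM test dose, taken to imply half-maximal potency below 2 µM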;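 note: 0% = DMSO untreated growth and 100% = chloroquine plus artemisinin killed control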); settings: P. falciparum Dd2 in RBCs, LDH growth readout, 72 h; at 2 µM; active compounds read high
[2] = human hepatoma cell viability loss – ATP luminescence, cytotoxicity control for P. falciparum antimalarial project, primary screen (AID 2303;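 active = inhibition above 50%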;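 note: 0% = DMSO wells and 100% = digitonin-killed cells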); settings: HepG2 viability, 24-48 h, at 10 µM, active compounds read high
[3] = molecular target: L-lactate dehydrogenase (Plasmodium falciparum (isolate CDC / Honduras)) (UniProt Q27743); assay: PfLDH activity inhibition – cell lysate, 3D7 strain, counter-screen for P. falciparum growth inhibition project (AID 2304);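 note: 0% = vehicle and 100% = reference inhibitor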; settings: P. falciparum 3D7 crude extract, LDH APAD/NBT absorbance; at 2 µM; active compounds read high
Sequence of L-lactate dehydrogenase (Plasmodium falciparum (isolate CDC / Honduras)) (Q27743 whole entry, looked up): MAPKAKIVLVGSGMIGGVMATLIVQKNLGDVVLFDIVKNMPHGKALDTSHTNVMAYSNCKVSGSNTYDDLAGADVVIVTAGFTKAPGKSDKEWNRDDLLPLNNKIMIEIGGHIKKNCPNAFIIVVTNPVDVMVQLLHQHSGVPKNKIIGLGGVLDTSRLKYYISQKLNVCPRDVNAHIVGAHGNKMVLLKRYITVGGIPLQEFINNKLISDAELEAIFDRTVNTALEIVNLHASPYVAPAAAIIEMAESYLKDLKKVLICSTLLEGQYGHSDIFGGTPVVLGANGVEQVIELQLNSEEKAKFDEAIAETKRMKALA

[4] = inhibition of 3D7 malaria parasite growth – strain 3D7 (AID 2306);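 note: 0% = DMSO wells and 100% = chloroquine plus artemisinin control wells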; settings: P. falciparum 3D7 erythrocytic growth, LDH absorbance, 72 h; at 2 µM; active compounds read high
[5] = molecular target: Calcium-dependent protein kinase 1 (Plasmodium falciparum (isolate 3D7)) (UniProt P62344); assay: PfCDPK1 kinase inhibitors, biochemical, TCAMS library (AID 1159585; cut-off not given, nearly all actives have IC50 up to about 0.98 µM;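 note: inhibitors leave more ATP so luminescence rises with inhibition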); settings: recombinant PfCDPK1, Kinase-Glo ATP depletion luminescence
Sequence of Calcium-dependent protein kinase 1 (Plasmodium falciparum (isolate 3D7)) (P62344 whole entry, looked up): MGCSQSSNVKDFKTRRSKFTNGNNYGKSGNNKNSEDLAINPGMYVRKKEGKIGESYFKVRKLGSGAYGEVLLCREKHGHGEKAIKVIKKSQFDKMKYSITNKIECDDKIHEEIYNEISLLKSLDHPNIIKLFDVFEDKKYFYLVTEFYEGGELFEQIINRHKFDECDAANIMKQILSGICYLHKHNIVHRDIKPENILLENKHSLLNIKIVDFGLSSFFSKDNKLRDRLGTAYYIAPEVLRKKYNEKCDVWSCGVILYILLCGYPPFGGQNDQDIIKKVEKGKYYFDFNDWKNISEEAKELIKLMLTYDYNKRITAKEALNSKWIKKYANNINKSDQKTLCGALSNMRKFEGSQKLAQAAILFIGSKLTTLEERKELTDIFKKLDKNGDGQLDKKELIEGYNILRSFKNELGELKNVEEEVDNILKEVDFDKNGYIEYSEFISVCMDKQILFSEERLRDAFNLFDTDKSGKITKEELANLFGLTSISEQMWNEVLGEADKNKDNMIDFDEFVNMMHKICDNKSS

[6] = molecular target: Plasmodium falciparum protein kinase 6 (PK6, PF3D7_1337100) (UniProt Q8IDW1); assay: PfPK6 kinase inhibitors, biochemical, TCAMS library (AID 1159586); settings: recombinant PfPK6, Kinase-Glo ATP depletion luminescence
Sequence of Plasmodium falciparum protein kinase 6 (PK6, PF3D7_1337100) (Q8IDW1 1-305): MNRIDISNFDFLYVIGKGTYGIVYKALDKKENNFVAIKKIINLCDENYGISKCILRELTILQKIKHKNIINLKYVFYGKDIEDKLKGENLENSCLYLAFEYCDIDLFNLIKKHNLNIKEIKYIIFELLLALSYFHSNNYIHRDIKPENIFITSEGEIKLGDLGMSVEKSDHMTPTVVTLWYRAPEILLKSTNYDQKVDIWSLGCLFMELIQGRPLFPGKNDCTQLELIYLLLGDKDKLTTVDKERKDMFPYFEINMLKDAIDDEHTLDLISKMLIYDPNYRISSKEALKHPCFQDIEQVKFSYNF

[7] = molecular target: Protein kinase 7 (PK7), Plasmodium falciparum 3D7 (PF3D7_0213400) (UniProt Q7YTF7); assay: inhibition of Plasmodium PK7 catalytic activity – biochemical, TCAMS antimalarial set, Kinase-Glo luminescence (AID 1159587); settings: recombinant PfPK7, Kinase-Glo ATP depletion luminescence
Sequence of Protein kinase 7 (PK7), Plasmodium falciparum 3D7 (PF3D7_0213400) (Q7YTF7 1-343): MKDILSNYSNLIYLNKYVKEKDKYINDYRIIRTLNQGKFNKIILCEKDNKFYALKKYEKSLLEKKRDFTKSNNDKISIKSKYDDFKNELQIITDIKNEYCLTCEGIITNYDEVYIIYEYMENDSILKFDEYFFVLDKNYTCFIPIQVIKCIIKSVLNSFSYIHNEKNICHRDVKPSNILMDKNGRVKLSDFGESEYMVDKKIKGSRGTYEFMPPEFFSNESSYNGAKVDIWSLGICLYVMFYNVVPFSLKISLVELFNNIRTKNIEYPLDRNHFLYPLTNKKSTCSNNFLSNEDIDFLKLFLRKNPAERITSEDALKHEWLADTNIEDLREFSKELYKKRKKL

[8] = molecular target: Calcium-dependent protein kinase 4 (Plasmodium falciparum (isolate 3D7)) (UniProt Q8IBS5); assay: PfCDPK4 kinase inhibitors, biochemical, TCAMS library (AID 1159588; cut-off not given, nearly all actives have IC50 up to about 0.91 µM); settings: recombinant PfCDPK4, Kinase-Glo ATP depletion luminescence
Sequence of Calcium-dependent protein kinase 4 (Plasmodium falciparum (isolate 3D7)) (Q8IBS5 whole entry, looked up): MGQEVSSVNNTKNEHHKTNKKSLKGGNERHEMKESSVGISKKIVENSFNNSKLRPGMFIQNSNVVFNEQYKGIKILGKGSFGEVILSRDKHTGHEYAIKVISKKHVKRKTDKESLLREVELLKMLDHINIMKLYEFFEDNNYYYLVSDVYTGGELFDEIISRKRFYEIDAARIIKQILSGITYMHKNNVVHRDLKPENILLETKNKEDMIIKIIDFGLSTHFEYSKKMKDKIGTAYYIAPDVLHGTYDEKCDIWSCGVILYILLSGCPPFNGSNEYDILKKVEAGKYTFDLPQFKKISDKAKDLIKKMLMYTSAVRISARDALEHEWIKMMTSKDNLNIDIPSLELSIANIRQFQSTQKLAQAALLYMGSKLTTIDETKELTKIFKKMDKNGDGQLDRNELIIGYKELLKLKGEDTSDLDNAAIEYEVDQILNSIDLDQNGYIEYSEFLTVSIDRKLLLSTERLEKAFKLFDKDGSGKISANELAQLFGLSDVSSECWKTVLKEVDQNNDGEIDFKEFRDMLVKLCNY

O=C(NCc1ccccc1)c1nn(CCCN2CCC3(CC2)C(=O)NCN3c2ccccc2)cc1-c1ccc(Cl)c(Cl)c1
inactive: growth inhibition [1] 21% | inhibition [2] 6% | inhibition [3] -5% | outcome [5] | outcome [6] | outcome [7] | outcome [8]
active: growth inhibition [4] 88%

FC(F)(F)c1ccc(NC(=S)N2CCC(CN3CCC(c4c[nH]c5ccccc45)CC3)CC2)cc1
inactive: growth inhibition [1] 45% | inhibition [2] 35% | inhibition [3] -6% | outcome [5] | outcome [6] | outcome [7] | outcome [8]
active: growth inhibition [4] 100%

CC(=O)Nc1ccc2[nH]cc(C3CCN(CC4CCC(NC(=O)/C=C/c5ccc(Cl)c(Cl)c5)CC4)CC3)c2c1 (stereo not drawn)
inactive: inhibition [2] 18% and 10% | inhibition [3] 2% and 6% | outcome [5] | outcome [6] | outcome [7] | outcome [8]
active: growth inhibition [1] 99% and 59% | growth inhibition [4] 90% and 100%

NC(=O)CN1CC=C(c2c[nH]c3ccc(Br)cc23)CC1
active: growth inhibition [4] 83%
inactive: growth inhibition [1] 0% | inhibition [2] 30% | inhibition [3] -12% | outcome [5] | outcome [6] | outcome [7] | outcome [8]

O=S(=O)(NC1CCC(CN2CCC(c3c[nH]c4ccccc34)CC2)CC1)c1ccc(Cl)c(Cl)c1 (stereo not drawn)
active: growth inhibition [4] 97%
inactive: growth inhibition [1] 32% | inhibition [2] 36% | inhibition [3] 0% | outcome [5] | outcome [6] | outcome [7] | outcome [8]

O=C(/C=C/c1ccc(Cl)c(Cl)c1)NC1CCC(CN2CC[C@H](c3c[nH]c4ccccc34)[C@@H](O)C2)CC1 (stereo partly drawn)
active: growth inhibition [1] 87% | growth inhibition [4] 101%
inactive: inhibition [2] 30% | inhibition [3] -7% | outcome [5] | outcome [6] | outcome [7] | outcome [8]

CC[C@H]1CN2CC[C@H]1C[C@H]2[C@H](O)c1ccnc2ccc(O)cc12
inactive: growth inhibition [1] 2% | inhibition [2] 11% | inhibition [3] -3% | outcome [5] | outcome [6] | outcome [7] | outcome [8]
active: growth inhibition [4] 99%

CN(c1ccnc(Nc2ccc(CS(C)(=O)=O)cc2)n1)C1CCN(Cc2ccccc2)CC1
inactive: growth inhibition [1] 9% | inhibition [2] 10% | inhibition [3] 1% | outcome [5] | outcome [6] | outcome [7] | outcome [8]
active: growth inhibition [4] 83%

CC[C@H]1CN2CC[C@H]1C[C@H]2[C@H](O)c1cc(-c2ccc(C)cc2)nc2ccc(OC)cc12
active: growth inhibition [1] 99% | growth inhibition [4] 99%
inactive: inhibition [2] 22% | inhibition [3] 6% | outcome [5] | outcome [6] | outcome [7] | outcome [8]

CN(c1cc(NC(=O)c2ccc(F)cc2)ccn1)C1CCN(Cc2cccc(C#N)c2)CC1
inactive: inhibition [3] 1% | outcome [5] | outcome [6] | outcome [7] | outcome [8]
active: growth inhibition [1] 83% | inhibition [2] 73% | growth inhibition [4] 97%

CCOc1ccc(CN(CCc2ccc3c(c2)OCO3)Cc2cc(OC)ccc2O)cc1
inactive: inhibition [2] 3% | inhibition [3] -4% | outcome [5] | outcome [6] | outcome [7] | outcome [8]
active: growth inhibition [1] 88% | growth inhibition [4] 96%

CS(=O)(=O)Nc1ccc2[nH]cc(C3CCN(CC4CCN(C(=O)/C=C/c5ccc(Cl)c(Cl)c5)CC4)CC3)c2c1
inactive: inhibition [2] 27% | inhibition [3] -5% | outcome [5] | outcome [6] | outcome [7] | outcome [8]
active: growth inhibition [1] 92% | growth inhibition [4] 101%

[O-]c1n[n+](C2CCCCC2)no1
inactive: inhibition [2] -13% | inhibition [3] -5% | outcome [5] | outcome [6] | outcome [7] | outcome [8]
active: growth inhibition [1] 82% | growth inhibition [4] 91%

COc1cccc(C2(C)CCN(CCCCNC(=O)c3ccc(NC(=O)c4ccc(Cl)cc4)cc3)CC2)c1
inactive: inhibition [2] 19% | inhibition [3] 8% | outcome [5] | outcome [6] | outcome [7] | outcome [8]
active: growth inhibition [1] 72% | growth inhibition [4] 97%

S=C(Nc1ccccc1Cl)NC1CCC(CN2CCC(c3c[nH]c4ccccc34)CC2)CC1 (stereo not drawn)
inactive: growth inhibition [1] 12% | inhibition [2] 31% | inhibition [3] 8% | outcome [5] | outcome [6] | outcome [7] | outcome [8]
active: growth inhibition [4] 90%

O=C1Nc2cccc3c2C1(CCCCCN1CC=C(c2c[nH]c4ccccc24)CC1)CCC3 (stereo not drawn)
active: growth inhibition [1] 89% | growth inhibition [4] 94%
inactive: inhibition [2] 2% | inhibition [3] 3% | outcome [5] | outcome [6] | outcome [7] | outcome [8]

Cc1ccc(/C=C/C(=O)NC2CCC(CN3CCC(c4c[nH]c5ccccc45)CC3)CC2)cc1 (stereo not drawn)
inactive: inhibition [2] 32% and 41% | inhibition [3] -2% and 3% | outcome [5] | outcome [6] | outcome [7] | outcome [8]
active: growth inhibition [1] 66% and 69% | growth inhibition [4] 101%

CCCCCCCN1[C@@H]2CC[C@H]1CC(CCOc1ccnc3ccc(OC)cc13)C2 (stereo partly drawn)
active: growth inhibition [1] 88% | growth inhibition [4] 98%
inactive: inhibition [2] 23% | inhibition [3] -1% | outcome [5] | outcome [6] | outcome [7] | outcome [8]

C/C=C1\CN2CC[C@H]1C[C@H]2[C@H](O)c1ccnc2ccc(O)cc12
active: growth inhibition [4] 98%
inactive: growth inhibition [1] -1% | inhibition [2] -15% | inhibition [3] -3% | outcome [5] | outcome [6] | outcome [7] | outcome [8]

COc1ccc2[nH]cc(C3=CCN(Cc4ccccc4)CC3)c2c1
inactive: inhibition [3] -5% | outcome [5] | outcome [6] | outcome [7] | outcome [8]
active: growth inhibition [1] 84% | inhibition [2] 51% | growth inhibition [4] 90%

CC[C@H]1CN2CC[C@@H]1C[C@H]2[C@H](O)c1ccnc2ccc(OC)cc12
inactive: inhibition [2] -8% | inhibition [3] -4% | outcome [5] | outcome [6] | outcome [7] | outcome [8]
active: growth inhibition [1] 61% | growth inhibition [4] 100%
